High-throughput results deposited in PubChem BioAssay by National Center for Advancing Translational Sciences (NCATS).
This excerpt belongs to a sample that is enriched for hits.
Pf Dd2 growth = Plasmodium falciparum Dd2 growth inhibition. P. falciparum Dd2 growth, SYBR Green, 72 h. Potency, µM (doses to about 28.9 µM), without a hit: at the highest dose activity, negative = inhibition, hits mostly inhibitors. hit rate 4.3% among 120,000; active = well fitted inhibition curve with a large enough effect;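 note: plate controls were DMSO vehicle for no effect and reference drug for full effect; nearly all actives have a fitted effect of over 65% in size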
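Readout: SYBR Green fluorescence, 485 nm excitation, 535 nm emission, after ~16 h lysis at 37C. Before that, Dd2-infected red cells (2.5% hematocrit) grew 72 h with compound, 29 uM top final concentration.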
Numbers without * were called inactive; i = inactive; [ ] = remark or other dose. Potency is the fitted concentration of half-maximal effect.

SMILES	Pf Dd2 growth
CC1=C[C@@H](CN2CCN(c3ccccn3)CC2)[C@H](C(C)C)C[C@H]1Cc1nnc(-c2ccc([N+](=O)[O-])cc2)o1	3.5µM*
COc1cc(NC(=O)CN2C(=O)C(c3ccccc3)=NC23CCCC3)cc(OC)c1OC	i
CCN1c2cc(C(=O)N3CCCCC3)ccc2C(=O)N2CCCCCC21 (centres undefined)	i
CCN(CC)Cc1cnc2c(C(=O)N3CCCC3c3ccccn3)cnn2c1 (centres undefined)	-15%
Fc1ccc(Nc2c(-c3ccccn3)nc3ccc(Cl)cn23)cc1	8.9µM*
N[C@H]1CN(C(=O)C2CCN(C(=O)c3ccccn3)CC2)C[C@@H]1C1CC1	-14%
CC(=O)N1c2ccc(S(=O)(=O)NCc3ccccc3Cl)cc2CC1C (centres undefined)	66%
COc1ccc2cc1Nc1ccc(cc1)C[C@H](NCc1ccc(O)cc1)C(=O)N(C)[C@H](C(=O)NCCOc1ccccc1)C2	2.5µM*
CNC(=O)N1CCC(C2CCN(S(=O)(=O)c3ccc(C)c(F)c3)C2)CC1 (centres undefined)	i
CN(C)CCNC(=O)c1ccc(-n2c(-c3ccccc3)cc3c2CCCCC3)cc1	0.35µM*
Cc1ccc(NS(=O)(=O)c2cc(Br)cc3c2N(C(=O)C2CC2)CC3)cc1C	-24%
Cc1cc(C)cc(NC(=O)N2c3ccccc3CC2c2noc(C3CCOCC3)n2)c1 (centres undefined)	-18%
CCNC(=O)C1(c2ccc(NC(=O)C(C)C)cc2)CCCCC1	-13%
COc1cc(NC(=O)C2CCN(S(=O)(=O)c3c(C)noc3/C=C/c3cccs3)CC2)cc(OC)c1	11µM*
CCOc1ccc(CCNC(=O)c2ccc3c(c2)N(Cc2ccccc2)C(=O)c2ccccc2S3=O)cc1OCC (centres undefined)	i
COc1ccc(C(CC(=O)N2CCCC2)c2c[nH]c3ccccc23)cc1 (centres undefined)	-7%
CN(C)C[C@@H]1CN(Cc2ccccc2)C[C@H]1NC(=O)c1nccn1C	-18%
COc1cccc(CCC(=O)N2C[C@@H](CO)[C@H](c3ccncc3)C2)c1	-29%
c1ccc(Nc2cc3c(cn2)CN(Cc2c[nH]c4ccccc24)CCN3)cc1	4.5µM*
O=C1CCN(C(=O)c2ccc3ccccc3n2)CCOCCN1	4%
CN1c2cccnc2CN(Cc2ccco2)CC[C@H]1CO	-15%[44.1 µM]
CCOC(=O)C1CCCN(c2c(C(=O)c3ccc(C)cc3)cnc3ccc(OCC)cc23)C1 (centres undefined)	11µM*
COc1cccc(NC(=O)c2cnc(-c3ccc(C)cc3)nc2-c2ccncc2)c1	-23%
CN(C)C1CCCN(C(=O)c2ccc(CN3CCCC3)o2)CC1 (centres undefined)	-6%
O=C1CCCCC(C(=O)NCc2cc(F)ccc2F)N1 (centres undefined)	29%
SMILES	Pf Dd2 growth
CN1c2cc(C(=O)NCc3cccc(F)c3)ccc2C(=O)N2CCCCC21 (centres undefined)	i
CC(=O)N1CCC2(CC1)C(=NC1CCCCC1)NC(=O)N2c1cccnc1	37%
CN(Cc1cccc(C(F)(F)F)c1)C(=O)c1ccc(F)cc1	11µM*
COc1ccc(C)cc1NC(=O)N1CC2CC(C1)[C@H]1CCCC(=O)N1C2 (some centres undefined)	0%
Cc1ccccc1OC1(C(=O)O)CCN(c2ncccc2C(N)=O)CC1	-3%
O=C(NCc1ccco1)c1ccc2c(c1)N(Cc1ccccc1)C(=O)c1ccccc1S2(=O)=O	-13%
CC(C)CN1CCCC(COc2ccccc2C(=O)NC2CC2)C1 (centres undefined)	i
CC1CCc2c(sc(NC(=O)COc3ccccc3)c2C(=O)Nc2ccccc2Cl)C1 (centres undefined)	98%
CC(C)CCNC1(Cc2cc(CN3CCOCC3)on2)COC1	-10%[44.1 µM]
COc1ccc(C(=O)N2CC(Oc3ccc(F)cc3F)C2)cc1	9%
CC(C)(C)CC(=O)N[C@H]1C[C@@H](Cc2cc(COc3ccccc3)on2)C1(C)C	i
CC(C)(C)c1cnc([C@@H]2COCCN2Cc2ccc(Cl)cc2)[nH]1	4µM*
CC(C)n1ccnc1C1CCCN(Cc2cscn2)C1 (centres undefined)	12%
CCn1ncnc1C(C)NC(=O)c1coc(COc2ccc3c(c2)OCO3)n1 (centres undefined)	12%
CCOc1ccc(C(=O)N2CCC([C@@H]3CNC[C@H]3CO)CC2)cc1OCC	-8%
CCCC(=O)NC1CCN(c2ccc(C)cc2)C1=O (centres undefined)	-12%
CCN(CC)C(=O)c1ccccc1NC(=O)c1cccc(S(=O)(=O)N2CCC(C)CC2)c1	52%[5.79 µM]
CCc1ccccc1Nc1nn2c(=O)c3ccc(C(=O)NCCCOC(C)C)cc3nc2s1	11µM*
CCCCNC(=O)CC(c1ccc(OC)cc1OC)c1c[nH]c2c(CC)cccc12 (centres undefined)	i
CN(Cc1ccc(N(C)C)cc1)Cc1cccn1C	4%[44.1 µM]
CNC(=O)[C@@H](c1ccc(Cl)cc1)N1CCC[C@H]1C(=O)NCCOC	9%[44.1 µM]
COCCN(CCOC)CC[C@@H]1CC[C@H](O)[C@@H](C(=O)Nc2ccccc2)O1	16µM*
COc1cccc(CC(=O)N2CCCn3nc(C)c(-c4ccccc4-c4ccccc4)c32)c1	10µM*
Fc1ccccc1N1CCN(Cc2nnc(-c3ccc4c(c3)OCO4)o2)CC1	46%[0.594 µM]
c1ccc(-c2cnc(Nc3cncnc3)c3c2CCO3)cc1	-12%[44.1 µM]
SMILES	Pf Dd2 growth
COc1cccc(CN2CCC3(CC2)COc2ccccc2C(=O)N3)c1	i
COc1ccccc1OCCn1c(NC(=O)c2ccccc2Cl)nc2ccccc21	-9%
O=[S+]1([O-])NCC2(CCN(Cc3cccnc3)CC2)Oc2ncccc21	6%
O=C(NCC(c1cccnc1)N1CCN(Cc2ccccc2)CC1)C(=O)Nc1cccc(Cl)c1 (centres undefined)	4µM*
COc1ccccc1N1CCN(C(=O)CCS(=O)(=O)c2cc(Br)cc3c2N(C(C)=O)CC3)CC1	i
COCCNC(=O)[C@@H]1C[C@@H](O)CN1C1CCN(C(=O)c2ccc3c(c2)OCO3)CC1	9%
Cc1ccc(C(=O)c2cn(Cc3ccccc3F)c3cc4c(cc3c2=O)OCCO4)cc1	-10%
COc1ccc(-c2noc(-c3nc(Cc4cccc(F)c4)no3)n2)cc1OC	i
CCS(=O)(=O)N1CCCN(C)c2ccccc21	-19%
O=C1CCN(S(=O)(=O)c2ccccc2)CCCN(S(=O)(=O)c2ccc3c(c2)CCC3)CCN1	3.5µM*
Cn1ccnc1CN1C[C@@H](F)[C@@H](OCc2nc3ccncc3[nH]2)C1	-10%[44.1 µM]
COc1ccccc1OCc1cc(C(=O)NC(CO)C(C)C)n[nH]1 (centres undefined)	-3%
CCC(=O)N1CCc2cc(Br)cc(S(=O)(=O)N3CCCC(C(=O)Nc4cccc(F)c4)C3)c21 (centres undefined)	3.5µM*
COc1cc(C2CC(=O)N(CC(=O)Nc3ccccc3F)c3ccccc3S2)cc(OC)c1OC (centres undefined)	3.2µM*
CCn1ncc(N2CCCC(CC(=O)NCc3ccc(Cl)cc3)C2)cc1=O (centres undefined)	i
C[C@@H]1CN(C(=O)c2cccc(C#N)c2)C[C@]1(C)O	-4%
